Experimental data: PubChem BioAssay AID485346 (Sanford-Burnham Center for Chemical Genomics, 2010)
The campaign covered roughly 330,000 compounds. About 10,000 (3%) were called active. The sample as a whole holds a higher share of actives than the screen did. A number with no mark means an inactive call.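 How the source made its calls: active means inhibition of at least 50% at 8 µM in the primary screen; inactive means the rest.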

Each molecule was assayed against Protein Mdm4 (Homo sapiens) + E3 ubiquitin-protein ligase Mdm2 (Homo sapiens) (UniProt O15151+Q00987) (assay: disruptors of Mdm2/MdmX RING complex – cell-based, luminescence, split luciferase, SaOS-2, uHTS, primary screen (AID 485346)). Settings: SaOS-2 split-luciferase Mdm2/MdmX complementation, at 8 µM, active compounds read high.
Sequence of Protein Mdm4 (Homo sapiens) + E3 ubiquitin-protein ligase Mdm2 (Homo sapiens) (O15151 whole entry, looked up): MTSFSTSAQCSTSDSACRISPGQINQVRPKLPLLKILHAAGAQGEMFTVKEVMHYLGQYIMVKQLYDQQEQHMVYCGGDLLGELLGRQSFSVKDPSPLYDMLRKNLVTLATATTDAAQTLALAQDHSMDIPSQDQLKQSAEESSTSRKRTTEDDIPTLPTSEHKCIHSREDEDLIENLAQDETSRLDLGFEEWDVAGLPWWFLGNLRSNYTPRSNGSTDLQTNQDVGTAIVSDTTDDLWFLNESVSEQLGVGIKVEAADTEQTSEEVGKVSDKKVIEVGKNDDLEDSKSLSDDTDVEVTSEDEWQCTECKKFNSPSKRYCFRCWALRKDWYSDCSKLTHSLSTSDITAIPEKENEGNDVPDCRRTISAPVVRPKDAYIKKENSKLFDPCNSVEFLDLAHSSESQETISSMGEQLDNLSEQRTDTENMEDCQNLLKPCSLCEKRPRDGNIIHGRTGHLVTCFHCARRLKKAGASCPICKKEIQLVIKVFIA
Sequence of Protein Mdm4 (Homo sapiens) + E3 ubiquitin-protein ligase Mdm2 (Homo sapiens) (Q00987 whole entry, looked up): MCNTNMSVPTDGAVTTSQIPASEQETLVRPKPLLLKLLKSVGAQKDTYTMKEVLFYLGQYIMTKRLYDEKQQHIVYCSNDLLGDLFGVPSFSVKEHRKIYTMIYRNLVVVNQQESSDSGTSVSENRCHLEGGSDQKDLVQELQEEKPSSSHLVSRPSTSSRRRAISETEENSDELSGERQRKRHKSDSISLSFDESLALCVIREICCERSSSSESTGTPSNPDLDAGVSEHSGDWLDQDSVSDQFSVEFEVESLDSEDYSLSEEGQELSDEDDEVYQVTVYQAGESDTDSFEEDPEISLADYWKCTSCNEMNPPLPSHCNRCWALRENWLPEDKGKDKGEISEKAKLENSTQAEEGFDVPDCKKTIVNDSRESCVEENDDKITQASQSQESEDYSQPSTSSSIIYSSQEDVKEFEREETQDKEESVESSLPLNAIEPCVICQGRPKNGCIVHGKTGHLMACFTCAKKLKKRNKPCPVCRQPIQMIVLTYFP

For `COc1ccc2c(c1)C(=C(C#N)C#N)C(=O)N2CCc1ccccc1`, which inhibition is on record?
Its inhibition is 8.08%.

For `COc1ccc(C(=O)NC(=S)NNC(=O)CCc2ccccc2)cc1`, which inhibition is on record?
Its inhibition is 58.1% (active).

Which inhibition does the source give for `Cc1cccc(C(=O)N2CCCC(Nc3ccc(C(C)C)cc3)C2)n1` (stereo not given) here?
The inhibition was -5.26%.

With `CC(C)(O)C(=O)NN(C(=O)c1ccccc1)c1cccc(Br)c1` as the molecule, how does the inhibition read?
Its inhibition is -9.41%.

Which inhibition does the source give for `COc1ccccc1-c1c(C#N)c(N)nc2c1CCC2` here?
The inhibition was -4.18%.

Which inhibition does the source give for `COc1ccccc1N1CCN(c2ccc([N+](=O)[O-])nc2)CC1` here?
The inhibition was 16.1%.

Which inhibition does the source give for `C/C(=N\Nc1ccc([N+](=O)[O-])cc1)c1ccc(-n2nncc2C(C)(C)C)cc1` here?
Its inhibition is 22.2%.

With `COC(=O)CCNc1ccc2c(c1)OCCO2` as the molecule, how does the inhibition read?
The inhibition was 60.5% (active).

Which inhibition does the source give for `CCOc1ccc2nc(N(CCCN(C)C)C(=O)c3ccc(C(=O)c4ccccc4)cc3)sc2c1` here?
The inhibition was 48.2%.

For `CC(O)CN(Cc1ccc(Cl)cc1)CC(C)O` (stereo not given), which inhibition is on record?
Its inhibition is 14.3%.

With `Cc1ccc(OCc2nnc(NC(=O)OCC(C)C)s2)cc1` as the molecule, how does the inhibition read?
The inhibition was -16.4%.

How did the inhibition turn out when `Brc1cnc(N2CCCC2)nc1N1CCCCC1` was run?
Its inhibition is -7.46%.

For `CC(C)(C)C(=O)NC(NC(=S)Nc1ccc(S(N)(=O)=O)cc1)C(Cl)(Cl)Cl` (stereo not given), which inhibition is on record?
Its inhibition is 18.8%.

With `COc1ccccc1N1CCN(C(=O)c2cc(=O)c3cc(C)cc(C)c3o2)CC1` as the molecule, how does the inhibition read?
The inhibition was 63.5% (active).

For `COc1nc(N=C(N)N)nc2c(C)cccc12`, which inhibition is on record?
Its inhibition is 22.9%.

How did the inhibition turn out when `Cc1ccc(-c2csc(-c3cc(C)on3)n2)cc1` was run?
The inhibition was -47.3%.

Which inhibition does the source give for `COc1ccc(C(=O)OCC(=O)c2cc(C)n(CC3CCCO3)c2C)cc1[N+](=O)[O-]` (stereo not given) here?
Its inhibition is 2.69%.

`CCOC(=O)c1cc(NC(=O)c2ccc(Cl)cc2)c(=O)oc1-c1ccccc1` was tested. Which inhibition did it give?
Its inhibition is 81.6% (active).

Which inhibition does the source give for `CCOC(=O)CC(=O)CSc1nc(-c2ccccc2)cc(-c2ccc(Cl)cc2)c1C#N` here?
The inhibition was 17%.

How did the inhibition turn out when `CCN(CC(=O)Nc1ccc(OC)cc1)C(=O)CSCc1ccc(C)cc1` was run?
The inhibition was 20.5%.

`CCOC(=O)NNC(=O)c1ccc(Cl)cc1` was tested. Which inhibition did it give?
The inhibition was 9.31%.

How did the inhibition turn out when `CCn1c2ccccc2c2cc(NC(=O)COC(=O)c3cc(S(=O)(=O)N4CCCCC4)ccc3Cl)ccc21` was run?
The inhibition was 17.9%.

With `COc1ccccc1OCCCC(=O)Nc1ccc2c(c1)OCCO2` as the molecule, how does the inhibition read?
Its inhibition is 6.28%.

Which inhibition does the source give for `O=C(NCCS(=O)(=O)N1CCN(c2ccc(F)cc2)CC1)c1ccc2c(c1)OCO2` here?
The inhibition was 7.26%.

Which inhibition does the source give for `O=C(Nc1ccncc1)c1c(F)cccc1F` here?
Its inhibition is 52.1% (active).
